Laboratory results taken from PubChem BioAssay (NCI).
The panel holds about 79,000 compounds, 15% with a hit somewhere; the sample as a whole holds those more often. Active and inactive are the calls of the source. Cut-off read from the data, not from the text of the source: active = growth inhibition above about 70%; inactive = the rest.

Tests used:
[1] = NCI Yeast Anticancer Drug Screen. Data for the rad50 strain (AID 155);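 note: 0% = growth of vehicle-only cultures of the same strain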; conditions: S. cerevisiae rad50 strain growth inhibition; at 50.0 µM; stronger effect = higher value
Summary of the method: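 Readout: growth inhibition relative to vehicle-treated cultures. Compound exposure was carried out in a genetically defined yeast strain deficient in DNA damage repair.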

[2] = NCI Yeast Anticancer Drug Screen. Data for the sgs1 mgt1 strain (AID 161);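 note: 0% = growth of cultures given vehicle only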; conditions: S. cerevisiae sgs1 mgt1 strain, at 50.0 µM, stronger effect = higher value
Summary of the method: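 Genetically altered yeast, compound exposure, growth inhibition relative to vehicle.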

[3] = NCI Yeast Anticancer Drug Screen. Data for the cln2 rad14 strain (AID 165);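 note: 0% = growth equal to vehicle treated cultures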; conditions: S. cerevisiae cln2 rad14 strain, at 50.0 µM, stronger effect = higher value
Summary of the method: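 Each compound was tested on cln2 rad14 yeast. Inhibition of growth was calculated against vehicle-exposed controls.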

[4] = NCI Yeast Anticancer Drug Screen. Data for the bub3 strain (AID 167); conditions: S. cerevisiae bub3 mutant strain, at 50.0 µM, stronger effect = higher value
Summary of the method: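 Readout: yeast growth inhibition, expressed relative to vehicle-only wells. The test organism is a mutant strain from a panel with lesions in DNA repair or checkpoint genes.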

[5] = NCI Yeast Anticancer Drug Screen. Data for the mlh1 rad18 strain (AID 175); conditions: S. cerevisiae mlh1 rad18 strain growth inhibition; at 50.0 µM; stronger effect = higher value
Summary of the method: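 Vehicle-treated cultures served as the reference for growth inhibition in a yeast strain carrying DNA damage repair alterations exposed to each compound.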

[6] = NCI Yeast Anticancer Drug Screen. Data for the mec2-1 strain (AID 157); conditions: S. cerevisiae mec2-1 strain, at 50.0 µM, stronger effect = higher value
Summary of the method: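 Vehicle-treated cultures served as reference for growth inhibition of compound-exposed mec2-1 yeast.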

Measured: growth inhibition

CCCCCCC(=O)OCC
inactive: [1] 16.3% | [2] -4.7% | [3] 0.9% | [4] 12.9% | [5] 14.2%

C#CCOCCC(C(=O)O)C(=O)O
inactive: [1] 9.9% | [2] 8.6% | [3] -1.7% | [4] 11.9% | [5] 2.7%

Oc1ccc(C2CCCC2)cc1
inactive: [1] -9.15% | [2] -22.1% | [3] -14.7% | [4] -12.7% | [5] -17.4%

CCC1(C)N=C(C(N)=O)c2ncn(N=C(C)C)c2N1 (centres undefined)
inactive: [1] -15.8% | [2] -24.3% | [3] 14.2% | [4] -10.5% | [5] -16.6%

Cn1nc(NC(=O)c2cc(N)nn2C)cc1C(=O)Nc1ccc2cc(S(=O)(=O)O)cc(S(=O)(=O)O)c2c1
inactive: [1] -14.1% | [2] -10.3% | [3] 7.65% | [4] 13.7% | [5] -3%

CC1(C)OCC(C2OC(C)(C)OC2C(CO)Nc2ccc([N+](=O)[O-])cc2[N+](=O)[O-])O1 (centres undefined)
inactive: [1] 53% | [2] 59.1% | [3] 41.4% | [4] 11.2% | [5] 49.1%

CC(Cc1ccccc1)c1ccccc1 (centres undefined)
inactive: [1] 15.9% | [2] 10.7% | [3] 3.35% | [4] -0.05% | [5] 2.1%

N[C@@H]1c2c(Br)sc(Br)c2C(=O)[C@H]1Br
inactive: [1] -5.35% | [2] 5.6% | [3] 5.95% | [4] -7.05% | [5] -17.4%

Cc1ccc2nc(-c3cccc([N+](=O)[O-])c3)c(N=O)n2c1
inactive: [1] -0.7% | [2] 1.05% | [3] -14.9% | [4] 2.1% | [5] 21.2%

O=C(O)C1CC(O)c2ccccc2C1c1ccccc1 (centres undefined)
inactive: [1] -2.65% | [2] -11.4% | [3] 22.6% | [4] 5.1% | [5] -17.3%

CNS(=O)(=O)c1ccc(C)cc1
inactive: [1] 2.15% | [2] 0.6% | [3] 3.25% | [4] 0.45% | [5] 0.35%

Cc1cccc(C)c1N=Nc1ccc(O)c(CN(C)C)c1
inactive: [1] -6.2% | [2] -12.1% | [3] -3.6% | [4] 22.6% | [5] -8.85%

CC(=O)c1ccc2c(c1)-c1ccc(C(C)=O)cc1-2
inactive: [1] -11.9% | [2] -14.4% | [3] -11% | [4] -10.8% | [5] -7.6%

CCOC(=O)N(C)Cc1ccc(Cl)cc1
inactive: [1] 5.75% | [2] 1.25% | [3] -26.2% | [4] -11.8% | [5] 21.4%

N#CC1=C2CCCC(C#N)=C2CCC1
inactive: [1] 0.95% | [2] -4.55% | [3] -40.1% | [4] -21.3% | [5] -13.8%

CN(C/C=C/CN(C)C(=S)Nc1ccccc1)C(=S)Nc1ccccc1
inactive: [1] -19.1% | [2] -20.5% | [3] -2.65% | [4] 2.85% | [5] 5.65%

CN(CCO)c1nc(N)cc(=O)[nH]1
inactive: [1] -17.7% | [2] -10.9% | [3] 4.5% | [4] -10.9% | [5] -8.45%

FC(F)(F)c1ccc(C2SCc3nc4ccccc4n32)cc1 (centres undefined)
inactive: [1] -43% | [2] -1.95% | [3] -0.5% | [4] -14.2% | [5] 11.3%

COc1ccccc1C(O)C(C)(C)C (centres undefined)
inactive: [1] 50.9% | [2] 7.5% | [3] 8.9% | [4] 8.4% | [5] 28.9%

Cc1cc(C#N)c[n+](C)c1
inactive: [1] -7.25% | [2] -25% | [3] 16.1% | [4] 5.25% | [5] -3.75%

CN(CCCN)CCCN
inactive: [1] -41.4% | [2] -32.6% | [3] -55.6% | [4] -28.6% | [5] -21.7%

COc1ccc2c3c([nH]c2c1[N+](=O)[O-])C(C)N(C)CC3 (centres undefined)
inactive: [1] -0.1% | [2] 21.1% | [3] 25.3% | [4] 0.8% | [5] 33.2%

COc1cccc(/C=C(\C#N)C(=O)c2ccccc2)c1
inactive: [1] 4.4% | [2] 11.2% | [3] 19.6% | [4] 13.9% | [5] 19%

CCOC(=O)c1cc(C=O)oc1C
inactive: [1] 6.8% | [2] -8.1% | [3] -42.6% | [4] 2% | [5] -0.75%

CC(=O)N1c2cc(N=NN(C)C)ccc2NC(=O)CC1C (centres undefined)
inactive: [1] 20% | [2] 9.5% | [3] 0.65% | [4] 4.2% | [5] 34.3%

CN1c2ccccc2Nc2cc(C#N)ccc21
inactive: [1] -0.7% | [2] 14.8% | [3] -30.4% | [4] 19.2% | [5] 5.7%

NC(N)=NS(=O)(=O)c1ccc(N=Cc2c3ccccc3nc3ccccc23)cc1
active: [1] 98.7% | [2] 99.2% | [3] 98.8% | [4] 96% | [5] 98.8%

O=C(Nc1ccccc1C(=O)N/N=C/c1cccc(O)c1)c1ccccc1
inactive: [1] 9.5% | [2] 12.9% | [3] -20% | [4] 34.5% | [5] 4.55%

O=C(CP(=O)(c1ccccc1)c1ccccc1)c1cccc(C(=O)CP(=O)(c2ccccc2)c2ccccc2)c1
inactive: [1] -6.35% | [2] -7.05% | [3] -15.7% | [4] -21.1% | [5] -2.4%

O=C(O)C(=O)/C=C(\O)c1ccc(Br)cc1
inactive: [1] 32.3% | [2] 3.7% | [3] -12.1% | [4] 36.4% | [5] 30.1%

O=C(C[n+]1cc(Br)cc(Br)c1)c1ccc(Br)cc1
inactive: [1] -16.9% | [2] -0.05% | [3] -0.9% | [4] -4.95% | [5] 37.9%

Cc1cc2[nH]c(=O)c(=O)[nH]c2cc1C
inactive: [1] 0.35% | [2] 7.15% | [3] 17.7% | [4] -0.95% | [5] 2.55%

CC(C)c1cccc(C(C)C)c1N1C(=O)C(=O)C(c2nc3ccccc3s2)C(=O)C1=O
inactive: [6] -17.1% | [2] -7.65% | [3] -10% | [4] 1.55% | [5] -12.2%

Cc1ccc(S(=O)(=O)NN=C2CCCCCC2)cc1
inactive: [6] 7.55% | [2] 8.75% | [3] -24.9% | [4] -12.4% | [5] 5.65%

CC(=O)CC(=O)NC(C)(C)CC(C)(C)C
inactive: [6] -41.9% | [2] -31.8% | [3] 10.8% | [4] -34.8% | [5] -9.55%

O=C(NC(=O)C(Cl)Cl)OC1c2cc(Cl)ccc2-c2c(Cl)cc(Cl)cc21 (centres undefined)
active: [6] 99.5% | [2] 99.3% | [3] 98.8% | [4] 97.8% | [5] 99.2%

Cc1nc(N)[nH]c(=O)c1CCCN=Cc1ccc([N+](=O)[O-])cc1
inactive: [6] 6% | [2] 14.4% | [3] 7.7% | [4] 31.6% | [5] 29.9%

O=c1c2ccccc2on1CN1CCN(Cn2oc3ccccc3c2=O)CC1
inactive: [6] -11.1% | [2] -8% | [3] -12.9% | [4] -12.1% | [5] 5.05%

CCN(CC)CCOCCO
inactive: [6] -16% | [2] -0.65% | [3] 11.7% | [4] 0.95% | [5] -2.15%

CCCC[n+]1cccc(C(N)=O)c1
inactive: [6] -19.9% | [2] 3.35% | [3] 0.4% | [4] 12.8% | [5] -2.15%

Cn1c(=O)ccc2c(=O)c3c(ccc4ccccc43)oc21
inactive: [6] -12.3% | [3] -10.1% | [4] -7.05% | [5] -23.9%

Nc1cc2c(cc1I)-c1ccccc1C2O (centres undefined)
inactive: [6] 4.55% | [2] -12.8% | [3] -2.9% | [4] 11.2% | [5] -8.75%

NC(Cc1c[nH]c2ccc(O)cc12)C(=O)O (centres undefined)
inactive: [6] -8.35% | [2] -4.9% | [3] 4.9% | [4] -0.7% | [5] -9.3%

O=C(c1ccc(O)cc1)C1N=NCC1c1ccccc1 (centres undefined)
inactive: [6] -9.8% | [2] -11.8% | [3] -17.8% | [4] 56.8% | [5] 13.8%

O=C(COc1ccccc1)Nc1cccc2ccccc12
inactive: [6] 24.5% | [2] 6.6% | [3] -3.7% | [4] 10.4% | [5] 29.2%

COc1ccc([Se][Se]c2ccc(OC)cc2NC(C)=O)c(NC(C)=O)c1
inactive: [6] -6.8% | [2] 18.1% | [3] 16.1% | [4] 27.9% | [5] 7.15%

CC(=O)Nc1ccc2c(c1)Cc1cc(NC(C)=O)c(Cl)cc1-2
inactive: [6] 11.9% | [2] -1.45% | [3] 7.95% | [4] -2.35% | [5] -1.2%
